ChEMBL document CHEMBL3433997, “St. Jude Leishmania screening dataset” (2016)

What follows are compounds tested against Glucose transporter (Leishmania mexicana) (UniProt O61059) (assay: ST_JUDE_LEISH: Cytotoxicity at 2uM final concentration against transgenic Leishmania Mexicana promastigotes LmGT2 that are glucose transport deficient and complemented with the L. Mexicana glucose transporter 2. Activity is measured by DNA content using SYBR green in vitro).
Assay type: functional

Going from `CC(=O)N(C)c1cccc(C(=O)Nc2ccc(-c3cccc(-c4nc5cccc(C)c5[nH]4)c3)cc2)c1` to `CC(C)NCc1ccc(-c2cccc(-c3nc4cc(F)ccc4[nH]3)c2)cc1`, the inhibition rises from -8.47% to -0.69%.

Compared with `O=C(NCC1CCC(C(=O)NCCc2ccc(Cl)c(Cl)c2)CC1)c1ccc(O)c(-c2ccc(Cl)c(Cl)c2)c1` (stereo not given), `COc1ccc2nccc([C@@H](O)CN3CCC(NC(=O)c4ccc(Cl)c(Cl)c4)CC3)c2c1` is higher in inhibition: 1.89% for the first, 18.8% for the second.

First: Cc1[nH]c(C)c(-c2ccc(Oc3ccc(C(F)(F)F)cc3)cc2)c(=O)c1Br
Second: Cc1[nH]c(C)c(-c2ccc(OCc3ccccc3C(F)(F)F)nc2)c(=O)c1Br
The inhibition of the first is higher: 3.05% for the first, 1.94% for the second.

Going from `COc1ccc2nccc(N(C)CC3(O)CCC(NCc4ccc5c(n4)NC(=O)CS5)CC3)c2n1` (stereo not given) to `COc1ccc2nccc([C@@H](O)CN3CCC(NCc4cc5cccc(O)c5[nH]4)CC3)c2c1`, the inhibition rises from 1.23% to 3.77%.

Going from `CCOC(=O)CN1Cc2cc(NCc3ccc4ccc5nc(C)[nH]c(=O)c5c4c3)ccc2C1=O` to `CCc1ccc(-c2nc3cc(NC(=O)c4ccc([N+](=O)[O-])o4)ccc3o2)cc1`, the inhibition rises from -0.88% to 0.78%.

Going from `CN(C)c1ccc(-c2nnc(Sc3ccc(C#N)c([N+](=O)[O-])c3)n2Cc2ccco2)cc1` to `N#Cc1ccc(-c2nc3c(N4CCCC4)cccc3n2CCNCc2ccccc2)cc1`, the inhibition rises from 0.63% to 11.8%.

First: CCn1c(-c2nonc2N)nc2cnc(Oc3cccc(NC(=O)c4ccc(OCCCN5CCCCC5)cc4)c3)cc21
Second: CCOc1cccc(C(=O)Nc2cccc(CN3CCCN(Cc4ccc(O)cc4)CC3)c2)c1
The inhibition of the first is higher: 6.29% for the first, 5.38% for the second.

Going from `CC(=O)c1ccc(NC(=O)Nc2ccc3nccc(N4CCN(C)CC4)c3c2)cc1` to `O=S(=O)(Nc1ccc2nccc(N3CCNCC3)c2c1)c1ccc2c(Cl)cccc2c1`, the inhibition falls from 1.46% to -0.37%.

Compared with `CC(=O)Nc1ccc(OCCCN(Cc2ccccc2C(F)(F)F)c2ccc(C(F)(F)F)c(C#N)c2)c(Cl)c1`, `O=C1CCCN1CCCNCc1ccc(-c2cccc(-c3nc4cc(C(F)(F)F)ccc4[nH]3)c2)cc1` is lower in inhibition: 1.94% for the first, -0.5% for the second.

Compared with `CN1CCN(CCCNCc2cccc(-c3ccc(CNCCc4ccccc4)cc3)c2)CC1`, `c1cc(CNCC2CCCO2)cc(-c2cccc(-c3nc4ccccc4[nH]3)c2)c1` (stereo not given) is lower in inhibition: 1.49% for the first, -0.18% for the second.

Going from `CO/C(=C\C=C\c1cc2cc(Cl)c(Cl)cc2[nH]1)C(=O)NCCCN1CCCC[C@H]1C` to `COc1ccc(NC(=O)C2CCN(CCCCCNC(=O)/C=C/c3ccc(Cl)c(Cl)c3)CC2)cc1`, the inhibition rises from 1.43% to 2.85%.

Compared with `c1ccc(-c2cc(NCCCCCCCCNc3cc(-c4ccccc4)nc4ccccc34)c3ccccc3n2)cc1`, `c1ccc(-c2nc3ccccc3[nH]2)c(Nc2ccnc3cc(-c4nccs4)ccc23)c1` is lower in inhibition: 83.4% for the first, 0.58% for the second.

First: C[C@@H](Nc1nc(NCc2ccccc2)c2sccc2n1)c1ccccc1
Second: CCC(NCc1ccc(-c2cncc(C(=O)NCC(C)C)c2)cc1)c1ccccc1 (stereo not given)
The inhibition of the first is lower: 8.39% for the first, 8.76% for the second.

First: O=C(NC1CCN(Cc2ccccc2)CC1)c1ccc(-c2nc3cc(Cl)c(F)cc3[nH]2)s1
Second: c1ccc(CN2CCc3cc4nccc(N5CCNCC5)c4cc32)cc1
The inhibition of the first is higher: 4.27% for the first, 0.88% for the second.

Going from `CN(C)c1nc2cc(-n3cnc4cc(-c5ccc(Cl)cc5)sc4c3=O)ccc2n1CCCN1CCCCC1` to `Cn1c(=O)c2cc(C(=O)NCCCN3CCCCCC3)sc2c2ccccc21`, the inhibition falls from 5.06% to 5.05%.

First: Cc1ccc(O)cc1Nc1ccnc2cc(-c3csc(CN(C)CCN(C)C)n3)ccc12
Second: Cc1ccccc1C(=O)Nc1cccc(-c2nc3ncccn3c2C)c1
The inhibition of the first is lower: 0.38% for the first, 1.25% for the second.

Going from `Cc1cc(N2CCC(C)CC2)nc2cc(O)ccc12` to `Oc1ccc(Br)cc1-c1nc2ccc(Cl)cc2nc1-c1cc(Br)ccc1O`, the inhibition rises from 0.89% to 2.66%.

Going from `O=C(Nc1ccc(Cl)c(Cl)c1)N1CCc2ccc(OCCCN3CCCCC3)cc2CC1` to `COc1ccccc1C1CCN(C2CCC(NC(=O)/C=C/c3cccc(C(F)(F)F)c3)CC2)CC1` (stereo not given), the inhibition falls from 20.3% to 5.04%.

Going from `Cn1cncc1-c1ccc2ncnc(Nc3ccc4c(cnn4Cc4ccccc4)c3)c2c1` to `O=C(C=Cc1cccs1)Nc1ccc(-c2nc3ccccc3[nH]2)cc1`, the inhibition rises from 1.22% to 3.04%.

Compared with `C=CC[C@@H](C(=O)OCC)[C@@H]1[C@@H](N(CC=C)C(=O)OC(C)(C)C)CCN1C(=O)OCc1ccccc1`, `CCCCNCc1ccc(-c2nc(CN(CCCn3ccnc3)C(=O)C3COc4ccccc4O3)cs2)cc1` (stereo not given) is lower in inhibition: 1.42% for the first, -0.46% for the second.
